Mcl-1 Bim block = disrupts Bim peptide binding to human Mcl-1; 0.1% of 190,000 active; Bead-based flow cytometry, Bim peptide-Mcl-1 binding; Q07820; inhibition, % at 10 µM; in the data active = inhibition above about 40%;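 note: 0% = no compound tracer wells and 100% = peptide blocker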
Mcl1-Noxa inh = disrupts binding of human Mcl-1 to Noxa peptide; inhibition, % at 21.7 µM; TR-FRET Mcl-1/Noxa peptide binding, 2 h; Q07820; 1.5% of 220,000 active;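 active = compounds that cut the protein-peptide binding signal by more than 50% relative to plate controls in a single-dose test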;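 note: His-tagged Mcl-1 with rhodamine Noxa BH3 peptide and terbium anti-His antibody; 0% = Mcl-1 plus Noxa peptide wells and 100% = peptide-only wells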
NCF1 inh = inhibitors of human p47phox binding | p47phox/p22phox peptide binding, fluorescence polarization, 2 h | 0.53% of 220,000 active | P14598 | AID 1274 | inhibition, % at 24.7 µM;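 active = inhibition above about 30%, limit read from the data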;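 note: 0% = p47phox with labelled peptide and 100% = labelled peptide alone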
Target sequence (P14598 whole entry, looked up): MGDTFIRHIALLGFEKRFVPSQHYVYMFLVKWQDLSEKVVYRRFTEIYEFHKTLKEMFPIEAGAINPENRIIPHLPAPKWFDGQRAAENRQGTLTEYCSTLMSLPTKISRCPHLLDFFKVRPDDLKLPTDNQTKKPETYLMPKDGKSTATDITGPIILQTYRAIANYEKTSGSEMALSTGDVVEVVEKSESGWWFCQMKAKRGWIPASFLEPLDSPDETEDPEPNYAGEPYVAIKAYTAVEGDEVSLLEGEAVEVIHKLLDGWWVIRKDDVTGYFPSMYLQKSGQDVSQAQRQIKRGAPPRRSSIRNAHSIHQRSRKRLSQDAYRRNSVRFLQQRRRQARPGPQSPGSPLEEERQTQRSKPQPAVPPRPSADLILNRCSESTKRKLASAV
14-3-3 Bad inh = disrupts binding of bovine 14-3-3 zeta to phospho-Bad peptide; TR-FRET 14-3-3zeta/Dy647-pBad peptide displacement, 1 h; inhibition, % at 21.7 µM; 0.71% of 220,000 active; AID 781;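 active = inhibition above about 70%, limit read from the data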;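 note: 0% = full 14-3-3 plus peptide FRET controls and 100% = background without 14-3-3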
Mcl1 Bid PPI = disrupts binding of human Mcl-1 to Bid peptide. Q07820. TR-FRET Mcl-1/Bid-Dy647 peptide binding, 1536-well. inhibition, % at 21.7 µM. 0.97% of 220,000 active. AID 1021;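 active = compounds that cut the binding signal by more than half at the single screening dose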;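 note: His-tagged Mcl-1 with europium anti-His antibody binding Bid BH3 peptide; 0% = Mcl-1 plus peptide wells and 100% = peptide-only wells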
Starred values were filed as active, the others as inactive; x = no result given. Compounds with a hit are over-represented: about 3.2% of the library has one in this group of screens.

SMILES | Mcl-1 Bim block | Mcl1-Noxa inh | NCF1 inh | 14-3-3 Bad inh | Mcl1 Bid PPI
Cc1[nH]c(=O)[nH]c(=O)c1NC(=O)c1sc2nc3c(C)cccc3cc2c1N | -5 | 36 | -12 | 1 | -59
O=C(Cc1ccc(F)cc1)N(c1ccc(F)cc1)C1C=CS(=O)(=O)C1 (centres undefined) | 3 | -2 | 35* | 10 | -41
N#Cc1cccc(C(c2nnnn2Cc2ccccc2)N2CCCC2)c1 (centres undefined) | 0 | 10 | -6 | 48 | 16
Cc1cc(C)c2c(N)c3cccc(C)c3nc2n1 | 0 | 31 | 25 | 14 | -12
Cn1c(=O)c2cc(S(=O)(=O)Nc3ccc4c(c3)OCO4)ccc2n(C)c1=O | -2 | 18 | 65* | -28 | -28
S=c1[nH]nc(-c2cc(-c3ccccc3)n[nH]2)n1/N=C/C(Br)=C/c1ccccc1 | x | 76* | 14 | -7 | -93
O=C1c2ccc([N+](=O)[O-])cc2NC(c2ccco2)N1/N=C/c1ccco1 (centres undefined) | x | 84* | 4 | 1 | -24
c1ccc2c(c1)oc1c(Nc3ccc(CN4CCOCC4)cc3)ncnc12 | -2 | 46 | -13 | 79* | 8
CC(C)(OC1OC(CO)C(O)C(O)C1O)[C@H]1Oc2ccc3ccc(=O)oc3c2[C@H]1O (some centres undefined) | -2 | 2 | -7 | 11 | 8
COc1ccc(CN2C(=O)Cc3c2nc(N)c2c(N)nc(N4CCOCC4)c(C#N)c32)cc1 | x | 36 | -50 | -2 | -107
CCCn1c(NCc2ccco2)nc2c1c(=O)n(C)c(=O)n2C | -2 | 5 | 8 | -16 | -37
COc1ccc(Cc2c(O)nc(SC)n(C(C)=O)c2=O)cc1 | 67* | 8 | -11 | 4 | -76
O=C(NCC1CC1)c1ccc(Oc2cc(Cl)cc(Cl)c2)o1 | x | -15 | -20 | 0 | -6
CCN(CC)c1ccc(NC(=O)CN2C(=O)CC(C)(C)S(=O)(=O)c3ccccc32)c(C)c1 | -1 | 6 | 7 | 14 | -39
CN1N=C(C(=O)Nc2ccc3c(c2)CCC3)CCC1=O | -2 | 10 | -1 | -9 | -19
Cc1cccc(N(CC(=O)Nc2c(C)n(C)n(-c3ccccc3)c2=O)S(C)(=O)=O)c1 | -2 | 4 | -19 | -5 | 99*
CCOc1cccc(NC(=O)c2cccc(F)c2)c1 | -1 | -8 | -4 | 0 | -9
C=CCSc1nc2c(sc3nc(C)cc(C)c32)c(=O)[nH]1 | 1 | 57* | 0 | 16 | -5
CCSc1sccc1C1C(C#N)=C(N)N(c2cccnc2)C2=C1C(=O)CCC2 (centres undefined) | -1 | 19 | -3 | 90* | -3
Cc1ccc(S(=O)(=O)N2CCOCC2)cc1C(=O)N1C(=O)c2cccc(N)c2C1=O | -1 | 17 | -27 | -10 | 97*
Nc1cc2nc[nH]c2cc1N | 8 | 74* | 16 | 92* | -9
COc1ccc(N2CCN(C(=O)CSc3ccccc3)CC2)cc1 | -4 | 10 | -2 | 44 | -13
Oc1c(Cl)cc(Cl)cc1/C=C/c1ccc2cccc(O)c2n1 | 2 | 82* | -9 | -10 | -56
CCSS(=O)(=O)c1cccc2cccnc12 | x | -38 | 52* | 15 | -37
COc1ccc(C=O)c(OC)c1 | -4 | 2 | 3 | 1 | 9
SMILES | Mcl-1 Bim block | Mcl1-Noxa inh | NCF1 inh | 14-3-3 Bad inh | Mcl1 Bid PPI
COc1cc(C2C(C#N)=C(N)Oc3cc(C)oc(=O)c32)cc(OC)c1OC (centres undefined) | x | -5 | 1 | 4 | 6
COc1cc(/C=C2/C(=O)N(c3ccccc3)N=C2C)ccc1OS(=O)(=O)c1ccccc1 | 1 | 26 | -8 | -2 | -49
CCOC(=O)C1=C(C)NC(=O)NC1c1c(C)nn(-c2ccccc2)c1Cl (centres undefined) | 2 | -84 | -10 | 93* | 19
C=CCn1c(N2CCCCCC2)nc2c1c(=O)n(C)c(=O)n2C | 0 | 98* | 0 | -1 | 41
COc1cc2[nH]c(=S)nc(NCCc3ccc(C)cc3)c2cc1OC | 16 | 20 | -5 | 3 | -41
Cc1ccc(/C=C2/SC(=S)N(c3ccc(S(=O)(=O)Nc4nccs4)cc3)C2=O)cc1 | x | 56* | -32 | -3 | -44
COc1cc(/C=C(\CC(=O)O)c2nc3ccccc3s2)cc(OC)c1O | -1 | 58* | -9 | -4 | 19
O=C(NC1CCN(C(=O)c2cccs2)CC1)c1ccccc1 | x | -6 | -8 | -4 | -5
Cc1ccccc1OC1=NS(=O)(=O)c2ccccc21 | -1 | 12 | -2 | 37 | -20
O=C(CSc1ccsc1[N+](=O)[O-])NCCc1ccc(Cl)cc1 | 1 | 19 | -15 | -8 | -29

Screens from PubChem.
